From PubChem BioAssay (NCATS)
Where “and” joins values, the source holds several entries; their conditions need not be identical. Equal entries are not always repeated. Results filed as inconclusive are left out. Calls of active or inactive are those of the source. Calls follow the shape of the dose curve; as a rule, active = well fitted curve in the direction sought with a large enough effect; inconclusive = small, poorly fitted or top-dose-only effect, or another doubt; inactive = no such curve, though single readings can be large; an effect the other way counts as inactive or inconclusive.

Assays:
[1] = qHTS assay for measurement of the activity of small molecule inhibitors on Zika virus induced Caspase-3 activity in human iPSC derived neural progenitor cells (hNPCs) (AID 1224857); also: % of control where 0% means no effect; nearly all actives have a fitted effect of over 65% in size
Outline: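 Human iPSC-derived neural progenitor cells pretreated 1 hr with compounds, then infected with Zika virus (2 FFU/cell) for 6 hours at 37 C. Caspase-3/7 measured by Caspase-Glo luminescence; % inhibition calculated from induction scaled to uninfected (0%) and infected (100%) wells.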

[2] = qHTS assay for measurement of the activity of small molecule inhibitors on Zika virus induced Caspase-3 activity in human astrocytoma cells (AID 1224859);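 also: plate controls were ZIKV-infected untreated cells for no effect and uninfected cells for full effect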
Outline: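 SNB-19 astrocytoma cells, 250/well, pretreated 1 h with compounds, then Zika virus at 2 FFU/cell for 6 h at 37 C; Caspase-Glo 3/7 luminescence after 30 min; percent inhibition normalised to uninfected and infected controls.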

[3] = P-glycoprotein substrates identified in KB-8-5-11 adenocarcinoma cell line, qHTS therapeutic library screen (AID 1346987); also: nearly all actives have a fitted effect of over 65% in size; also: potency is read from the fitted curve at half-maximal effect
Outline: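 Luminescence from CellTiter-Glo, read 5 min after addition, quantified survival of KB-8-5-11 (P-gp-overexpressing) cells exposed to compounds for 72 h. AC50 was derived from concentration-response curves.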

[4] = NS1 protein of Zika virus - qHTS assay to identify small molecule inhibitors in human HEK 293 cells (AID 1347053); also: nearly all actives have a fitted effect of over 55% in size; also: potency is read from the fitted curve at half-maximal effect;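 as to activity change, negative = inhibition: series mostly up to about 46 µM; plate controls were infected untreated cells for no effect and uninfected cells for full effect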
Outline: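 TR-FRET signal from two anti-ZIKV NS1 antibodies quantified NS1 in HEK 293 cells 24 h after MR766 infection at MOI = 0.5; compounds were added 1 h before virus. Uninfected cells and infected cells defined the NS1 normalization range.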

[5] = qHTS of pediatric cancer cell lines to identify multiple opportunities for drug repurposing: Primary screen for TC32 cells (AID 1347089); also: nearly all actives have a fitted effect of over 60% in size; also: potency is read from the fitted curve at half-maximal effect; as to activity change, negative = cytotoxic: % is scaled to controls: 0 for no effect and ±100 for the full control effect
Outline: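 TC32 cells, 500-1,000/well in growth medium, compound-treated 48 h at 37 °C; viability from CellTiter-Glo luminescence. Primary screen: MIPE 11-point (0.78 nM–46 µM final), NPC 8-point (0.59 nM–46 µM final); confirmatory at 11-point dilutions.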

[6] = qHTS of pediatric cancer cell lines to identify multiple opportunities for drug repurposing: Primary screen for SJ-GBM2 cells (AID 1347091); also: potency is read from the fitted curve at half-maximal effect;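 as to activity change, negative = cytotoxic: plate controls were DMSO neutral control for no effect and bortezomib for full effect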
Outline: (§1)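 Eight- or eleven-point concentration series, 48 h treatment at 37 degrees C in growth media; readout CellTiter-Glo luminescence. Potency and efficacy were taken from the concentration-response curves.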

[7] = qHTS of pediatric cancer cell lines to identify multiple opportunities for drug repurposing: Primary screen for SK-N-MC cells (AID 1347093); also: potency is read from the fitted curve at half-maximal effect;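 as to activity change, negative = cytotoxic: series mostly up to about 46 µM; plate controls were DMSO neutral control for no effect and bortezomib for full effect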
Outline: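 Metabolically active cells were quantified by ATP-dependent luminescence (CellTiter-Glo, 15 min at room temperature) following 48 h treatment. Cells had been plated at 500-1,000 per well and settled for 5 h beforehand.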

[8] = qHTS of pediatric cancer cell lines to identify multiple opportunities for drug repurposing: Primary screen for NB-EBc1 cells (AID 1347095); also: potency is read from the fitted curve at half-maximal effect;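 as to activity change, negative = cytotoxic: plate controls were DMSO neutral control for no effect and bortezomib for full effect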
Outline: (§2)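 ATP-based luminescence (CellTiter-Glo) quantifies viability after a 48-hour exposure. Compounds are dosed across 8 or 11 final concentrations; DMSO and 2.3 µM bortezomib serve as controls.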

[9] = qHTS of pediatric cancer cell lines to identify multiple opportunities for drug repurposing: Primary screen for BT-37 cells (AID 1347094); also: potency is read from the fitted curve at half-maximal effect;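 as to activity change, negative = cytotoxic: series mostly up to about 57 µM; plate controls were DMSO for no effect and bortezomib for full effect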
Outline: as §2

[10] = qHTS of pediatric cancer cell lines to identify multiple opportunities for drug repurposing: Primary screen for U-2 OS cells (AID 1347096); also: nearly all actives have a fitted effect of over 50% in size; also: potency is read from the fitted curve at half-maximal effect;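 as to activity change, negative = cytotoxic: plate controls were DMSO wells for no effect and bortezomib positive control wells for full effect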
Outline: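 Cells (500-1,000/well) in growth media were settled 5 h at 37 degrees C, then given compounds for 48 h. Viability was read as CellTiter-Glo luminescence. Primary runs used MIPE at 11 points (0.78 nM-46 µM) and NPC at 8 points (0.59 nM-46 µM); follow-ups used 11 points.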

[11] = qHTS of pediatric cancer cell lines to identify multiple opportunities for drug repurposing: Primary screen for A673 cells (AID 1347092); also: nearly all actives have a fitted effect of over 45% in size; also: potency is read from the fitted curve at half-maximal effect; as to activity change, negative = cytotoxic: % is scaled to controls: 0 for no effect and ±100 for the full control effect
Outline: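 A673 cells (500-1,000 cells/well) were treated 48 hours at 37 degrees C with compounds at 11-point (0.78 nM to 46 µM) or 8-point (0.59 nM to 46 µM) dilutions. Viability read by CellTiter-Glo luminescence; concentration-response curves fitted.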

[12] = qHTS of pediatric cancer cell lines to identify multiple opportunities for drug repurposing: Primary screen for DAOY cells (AID 1347090); also: nearly all actives have a fitted effect of over 55% in size; also: potency is read from the fitted curve at half-maximal effect;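 as to activity change, negative = cytotoxic: series mostly up to about 46 µM; plate controls were DMSO for no effect and bortezomib for full effect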
Outline: as §1

O=C(O)c1[nH]n(-c2ccc(S(=O)(=O)O)cc2)c(=O)c1N=Nc1ccc(S(=O)(=O)O)cc1
inactive: Potency [1] | outcome [2] | Potency [3] | Potency [4] | Potency [5] | Potency [6] | Potency [7] | Potency [8]

O=C(Oc1ccccc1)c1ccccc1O
inactive: Potency [1] | outcome [2] | Potency [3] | Potency [4] | Potency [5] | Potency [6] | Potency [7] | Potency [9] | Potency [8] | Potency [10]

C1=CC2C3C=CC(C3)C2C1 (centres undefined)
inactive: Potency [1] | outcome [2] | Potency [3] | Potency [4] | Potency [5] | Potency [11] | Potency [7] | Potency [9] | Potency [8] | Potency [10]

CO[C@@H]1[C@@H](OC)[C@H](C)[C@@](O)(CC(=O)O)O[C@H]1[C@H](C)[C@H]1O[C@@]2(CC[C@@](C)([C@H]3CC[C@@](C)([C@@H]4O[C@@H]([C@H]5O[C@](C)(O)[C@H](C)C[C@@H]5C)C[C@@H]4OC4C[C@H](OC)[C@@H](OC)[C@H](C)O4)O3)O2)C[C@H](O)[C@H]1C (some centres undefined)
inactive: Potency [1] | outcome [2]
active: Potency [3] 8.2 µM | Potency [5] 1.87 µM | Potency [12] 3.35 µM | Potency [11] 4.22 µM | Potency [7] 0.188 µM | Potency [9] 0.389 µM | Potency [10] 8.41 µM

CCCC(=O)c1cc(O)c(O)cc1O
inactive: Potency [1] | outcome [2] | Potency [3] | Potency [10]
active: Potency [11] 12.2 µM

COC(=O)c1c(Cl)c(Cl)c(C(=O)OC)c(Cl)c1Cl
inactive: Potency [1] | outcome [2] | Potency [3] | Potency [5] | Potency [6] | Potency [11] | Potency [7] | Potency [9]

CN1C(CSCC(F)(F)F)Nc2cc(Cl)c(S(N)(=O)=O)cc2S1(=O)=O (centres undefined)
inactive: Potency [1] | outcome [2] | Potency [3] | Potency [5] | Potency [12] | Potency [6] | Potency [11] | Potency [7] | Potency [9] | Potency [8] | Potency [10]

NCC(=O)O
inactive: Potency [1] | outcome [2] | Potency [3] | Potency [4] | Potency [12] | Potency [6] | Potency [11] | Potency [9] | Potency [8] | Potency [10]

Nc1cccc2c(N)cccc12
inactive: Potency [1] | outcome [2] | Potency [3] | Potency [4] | Potency [12] | Potency [6]
active: Potency [11] 24.3 µM | Potency [7] 24.3 µM

Nc1ccc2cc3ccc(N)cc3nc2c1
active: Potency [3] 14.6 µM | Potency [11] 13.3 µM | Potency [9] 9.78 µM | Potency [8] 4.73 µM
inactive: Potency [1] | outcome [2]

O=C(COCCOCCOCC(=O)Nc1c(I)cc(I)c(C(=O)O)c1I)Nc1c(I)cc(I)c(C(=O)O)c1I
inactive: Potency [1] | outcome [2] | Potency [3] | Potency [4] | Potency [5] | Potency [6] | Potency [11] | Potency [9] | Potency [8] | Potency [10]

O=C(Nc1ccc(Cl)cc1)Nc1ccc(Cl)c(C(F)(F)F)c1
inactive: Potency [1] | outcome [2]
active: Potency [3] 20.6 µM | Potency [12] 13.3 µM | Potency [6] 3.35 µM | Potency [11] 21.1 µM | Potency [7] 4.73 µM | Potency [9] 27.6 µM | Potency [8] 5.96 µM

CC(=O)OCC(=O)[C@@]1(O)[C@H](OC(C)=O)C[C@H]2[C@@H]3CCC4=CC(=O)C=C[C@]4(C)[C@@]3(F)[C@@H](O)C[C@@]21C
inactive: Potency [1] | outcome [2] | Potency [3] | Potency [4] | Potency [5] | Potency [6] | Potency [7] | Potency [8] | Potency [10]

CC(=O)Nc1ccc(S(=O)(=O)Nc2cc(C)on2)cc1
inactive: Potency [1] | outcome [2] | Potency [3] | Potency [5] | Potency [12] | Potency [6] | Potency [11] | Potency [7] | Potency [8] | Potency [10]

Cc1cc(OCCOCC[N+](C)(C)Cc2ccccc2)ccc1C(C)(C)CC(C)(C)C
active: Potency [5] 26.4 µM | Potency [11] 10.6 µM | Potency [9] 0.001 µM
inactive: Potency [1] | outcome [2] | Potency [3]

CN1CCC(Nc2ncc3ncnc(Nc4ccc(F)c(Cl)c4)c3n2)CC1
inactive: Potency [1] | outcome [2] | Potency [3] | Potency [5] | Potency [12] | Potency [8]
active: Potency [11] 21.1 µM | Potency [9] 17.4 µM

Nc1c2ccccc2nc2ccccc12
active: Potency [3] 13 µM | Potency [12] 21.1 µM | Potency [11] 6.68 µM | Potency [7] 11.9 µM | Potency [8] 3.76 µM
inactive: Potency [1] | outcome [2]

CCOc1ccc(NS(=O)(=O)c2ccc(N)cc2)nn1
inactive: Potency [1] | outcome [2] | Potency [3] | Potency [4] | Potency [12] | Potency [6] | Potency [11] | Potency [9] | Potency [8] | Potency [10]

O=C1NCCN1CCN1CCC(c2cn(-c3ccc(F)cc3)c3ccc(Cl)cc23)CC1
active: Potency [3] 18.4 µM and 20.6 µM | Potency [4] 7.08 µM | Potency [6] 10.6 µM | Potency [7] 6.68 µM | Potency [8] 21.1 µM
inactive: Potency [1] | outcome [2]

CC1CN(c2cc3c(cc2F)c(=O)c(C(=O)O)cn3-c2ccc(F)cc2F)CCN1 (centres undefined)
inactive: activity change, negative = inhibition [1] -6.17% [at 4.53 µM] | activity change, negative = inhibition [2] -1.94% [at 4.53 µM] | Potency [3] | activity change, negative = inhibition [4] -15.5% [at 4.81 µM] | activity change, negative = cytotoxic [12] 0.682% [at 4.84 µM] | activity change, negative = cytotoxic [11] -9.43% [at 4.84 µM] | activity change, negative = cytotoxic [7] 32.9% [at 4.84 µM] | activity change, negative = cytotoxic [8] 50.8% [at 4.84 µM] | activity change, negative = cytotoxic [10] -4.99% [at 4.84 µM]

C[N+]1(C)CCC(OC(=O)C(O)(c2ccccc2)C2CCCC2)C1 (centres undefined)
inactive: Potency [1] | outcome [2] | Potency [3] | Potency [5] | Potency [12] | Potency [6] | Potency [11] | Potency [7] | Potency [9] | Potency [8] | Potency [10]

Cc1c(C)c2c(c(C)c1OC(=O)CCC(=O)OCCO)CC[C@@](C)(CCC[C@H](C)CCC[C@H](C)CCCC(C)C)O2
inactive: Potency [1] | outcome [2] | Potency [3] | Potency [4] | Potency [6] | Potency [10]

CN1C(=O)c2ccccc2C1=O
inactive: Potency [1] | outcome [2] | Potency [3] | Potency [4] | Potency [12] | Potency [11] | Potency [7] | Potency [9] | Potency [8] | Potency [10]

CCCCCCCCCCCCCCCC[N+](C)(C)Cc1ccccc1
active: Potency [11] 13.3 µM | Potency [9] 30.9 µM
inactive: Potency [1] | outcome [2] | Potency [3]

O=C1NC2CCCCN2C12CCN(CCCN1c3ccccc3CCc3ccc(Cl)cc31)CC2 (centres undefined)
inactive: Potency [1] | outcome [2] | Potency [5]
active: Potency [3] 16.4 µM | Potency [6] 23.7 µM | Potency [7] 16.8 µM | Potency [9] 30.9 µM
